High-throughput results from PubChem BioAssay.
Most compounds without a hit are left out; they make up all but 21% or so of the library.
Shiga toxin inh: A qHTS for Small Molecule Inhibitors of Shiga Toxin; Vero cells, Shiga toxin protein synthesis inhibition reporter; 290,000 tested, 9.2% active; inhibition, % at 38.7 µM; in the data active = inhibition mostly above about 28%, no sharp cut-off; inactive = mostly below about 43%
Pf growth 48h: Primary qHTS for delayed death inhibitors of the malarial parasite plastid, 48 hour incubation. P. falciparum luciferase growth in erythrocytes, 48 h. Potency, µM (series often up to 28.7 µM), actives largely listed as inhibitors. 310,000 tested, 5.9% active. AID 504832, 2011; active = well fitted inhibition curve with a large enough effect; inconclusive = small, poorly fitted or top-dose-only effect, or another doubt; inactive = no such curve, though single readings can be large or run the other way
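Luminescence readout; reporter = integrated firefly luciferase in P. falciparum. RBC culture at 2% hematocrit, 0.1% parasitemia final, 37 C/5% CO2; decreased signal taken as growth inhibition.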
NS1 inh: qHTS Assay for Inhibitors of Influenza NS1 Protein Function. Potency, µM (top dose mostly 46.1 µM). 270,000 tested, 0.4% active. AID 2326, 2010; note: actives are rising curves; nearly all actives have a fitted effect of over 50% in size
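In this qHTS, NS1 from influenza A is expressed in budding yeast, where it slows growth. Cells are switched from glucose to 2% galactose medium (pH 6.0, -URA), treated with compound, and growth recovery is read at OD600.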
Cycloheximide cs: Cycloheximide Counterscreen for Small Molecule Inhibitors of Shiga Toxin | AID 2314, 2010 | max response, % | 300,000 tested, 12% active | cell reporter, cycloheximide protein synthesis inhibition counterscreen; in the data active = max response mostly above about 13%, no sharp cut-off; inactive = mostly below about 14%; note: read at 38.3 µM for the half of the compounds with a filed dose
Pf growth 96h: Primary qHTS for delayed death inhibitors of the malarial parasite plastid, 96 hour incubation; P. falciparum luciferase reporter growth, 96 h; 320,000 tested, 6.9% active; Potency, µM (highest dose often 28.7 µM), most hits filed as inhibitors; active = well fitted inhibition curve with a large enough effect; inconclusive = small, poorly fitted or top-dose-only effect, or another doubt; inactive = no such curve, though single readings can be large or run the other way
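Compounds incubated with erythrocytes infected by luciferase-expressing P. falciparum (2% hematocrit, 0.05% parasitemia final) for 96 hours, 37 C in 5% CO2. Growth inhibition scored as decreased luciferase luminescence.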
SARS PLpro yeast: qHTS of Yeast-based Assay for SARS-CoV PLP | 330,000 tested, 0.19% active | Potency, µM (highest dose often 32.9 µM), hits mostly activators | AID 485353, 2010 | S. cerevisiae expressing SARS-CoV PLpro, growth rescue; note: nearly all actives have a fitted effect of over 55% in size
Of the large screens only hits and unclear results are named; the others gave an inactive call. Unless noted, calls come from the whole dose curve.

Cc1cc(C)cc(NC(=O)Nc2ccc3c(c2)CCC3)c1	none
CN1CCN(c2ccccc2NC(=O)c2ccc(-c3cccc([N+](=O)[O-])c3)o2)CC1	Pf growth 48h 10.4µM, Pf growth 96h inconclusive
CCCNC(=O)C(Cc1ccc(Cl)cc1)NC(=O)c1ccc(C#N)cc1 (configuration not stated)	Pf growth 48h inconclusive (no result: Shiga toxin inh, NS1 inh, Cycloheximide cs)
Cc1ccc(NC(=O)Cc2ccc(-c3ccccc3)cc2)nc1	none
O=C(Nc1ccccc1)c1ccc(N2CCN(c3ccccn3)CC2)c(S(=O)(=O)N2CCOCC2)c1	Pf growth 96h 3.7µM (no result: Pf growth 48h)
N#C/C(=N\Nc1ccc([N+](=O)[O-])cc1)C(N)=S	Shiga toxin inh 88, Cycloheximide cs 41, Pf growth 96h inconclusive
COc1ccc(C2=NN(S(=O)(=O)c3ccccc3)C(c3ccccc3)C2)cc1 (configuration not stated)	Pf growth 48h inconclusive, Pf growth 96h 6.6µM
CCOc1ccc(C(=O)OCC(=O)NCCCc2ccccc2)cc1	none
CC(C)(C)C(=O)Nc1nc(-c2ccc3c(c2)OCO3)cs1	Shiga toxin inh 51.2, Cycloheximide cs 23.7 (no result: Pf growth 48h)
COc1ccccc1-c1nc2cc3ccccc3cc2nc1-c1ccccc1	Pf growth 48h inconclusive, Pf growth 96h inconclusive
CCn1c(SCc2nc3ccccc3s2)nnc1-c1ccccc1	Shiga toxin inh 61, Cycloheximide cs 28 (no result: Pf growth 48h)
CN1C(=C2C(=O)OC(C)(C)OC2=O)Sc2ccccc21	Shiga toxin inh 117, Cycloheximide cs 44
Cc1ccc2c(c1)CCCN2C(=O)c1ccc2c(c1)OCO2	Pf growth 48h inconclusive (no result: Pf growth 96h)
COc1cccc(C(=O)O[C@H]2[C@H](Cc3ccccc3)NS(=O)(=O)[C@H]3C[C@@H]4C=C[C@]23O4)c1	none (no result: Shiga toxin inh, Pf growth 48h, NS1 inh, Cycloheximide cs, Pf growth 96h)
O=C(NCc1cccs1)C(=O)c1c[nH]c2ccccc12	Cycloheximide cs 33.2 (no result: NS1 inh)
CCOCCn1c2ccccc2c2nc3ccccc3nc21	Pf growth 96h inconclusive
Cc1cc(C)c(OCC(=O)OCC(=O)N2c3ccccc3CC2C)c(C)c1 (configuration not stated)	none (no result: Shiga toxin inh, NS1 inh, Cycloheximide cs)
Cc1c(O)ccc(-c2n[nH]c(C(=O)O)c2-c2nc3ccccc3s2)c1O	Shiga toxin inh 59, Cycloheximide cs 23
CCCCN(CCCC)CCn1cnc2c([nH]c3ccc(OC)cc32)c1=O	Pf growth 48h inconclusive, Pf growth 96h inconclusive
Cc1cc(O)c(C(=O)/C=C/c2ccccc2)c(=O)o1	Shiga toxin inh 44, Pf growth 48h inconclusive, Pf growth 96h inconclusive
O=C(Cn1c(=O)oc2ccccc21)NCCc1ccccc1Cl	none
CCOC(=O)c1sc(NC(=O)c2ccc(Br)o2)cc1C	Shiga toxin inh 124, Cycloheximide cs 47, Pf growth 96h inconclusive
C=CCNc1nc(-c2cc3ccccc3o2)cs1	Cycloheximide cs 40.0
O=C(OCc1nnc(-c2ccccc2)o1)C1CCN(C(=O)c2ccc(Cl)cc2)CC1	none (no result: Shiga toxin inh, NS1 inh, Cycloheximide cs)
CC1CN(c2nc3ccccc3nc2C(C#N)C(=O)NC2CCCCC2)CC(C)O1 (configuration not stated)	Cycloheximide cs 19, Pf growth 96h inconclusive
CCOc1ccc2[nH]c3c(NCC(C)C)ncnc3c2c1	Shiga toxin inh 59, Pf growth 48h 2.3µM, Cycloheximide cs 33, Pf growth 96h 1.7µM
Cc1nc(N2CCN(S(=O)(=O)c3ccc(F)cc3)CC2)c2c(-c3cccs3)csc2n1	Pf growth 48h inconclusive, Pf growth 96h inconclusive (no result: NS1 inh)
Cc1ccc(C)c(Nc2c([N+](=O)[O-])cc(C(=O)N3CC(=O)Nc4ccccc43)cc2[N+](=O)[O-])c1	Pf growth 48h inconclusive, NS1 inh inconclusive, Pf growth 96h 13.1µM
Clc1cccc(CNc2nnnn2-c2ccccc2)c1	Pf growth 48h inconclusive, Pf growth 96h 15µM
CC1=C(C(=O)Nc2ccccn2)C(c2ccccc2)n2ncnc2N1 (configuration not stated)	Cycloheximide cs 15
CC1(C)Cc2c(cnn2-c2ccccc2)C(NC(=O)CCCN2CCCCC2=O)C1 (configuration not stated)	Pf growth 96h 6.6µM
Cc1nc2scc(-c3ccccc3)c2c(=O)n1N	none (no result: Pf growth 48h)
Cc1cc(N2CCN(C)CC2)nc2ccc(NC(=O)CCC(=O)N3CCN(c4ccc([N+](=O)[O-])cc4)CC3)cc12	Pf growth 48h 5.22µM
Cn1cc(Br)c(C(=O)NNC(=O)c2cccc(Br)c2)n1	NS1 inh inconclusive
COCCN1C(=O)N[C@@H](c2ccccc2)C(C(C)=O)=C1C	Pf growth 96h inconclusive
CC(C)(C)C1CCC(=NNC(=O)CN(c2ccccc2)S(=O)(=O)c2ccccc2[N+](=O)[O-])CC1 (configuration not stated)	NS1 inh inconclusive
O=C(O)c1sc2cc(C(F)(F)F)cnc2c1-c1cccs1	Pf growth 96h inconclusive (no result: NS1 inh)
COc1ccc(CCC(=O)Nc2ccc(Cl)c(S(=O)(=O)N3CCCC3)c2)cc1	Pf growth 48h 9.3µM, Pf growth 96h inconclusive
O=S(=O)(c1ccc2c(c1)OCCO2)N1CCN(c2ncnc3sccc23)CC1	Pf growth 48h inconclusive (no result: NS1 inh)
O=C(Cn1nnc(-c2ccc3c(c2)OCO3)n1)Nc1ccccc1C(=O)O	Shiga toxin inh 41, Cycloheximide cs 31
COCC(=O)NC1(c2nnnn2CCOC(=O)Nc2ccc(Cl)cc2)CCCCC1	none (no result: NS1 inh)
COc1ccc(N(CC(=O)Nc2ccc3c(c2)OCCO3)S(=O)(=O)c2cccnc2)cc1	Cycloheximide cs 20, Pf growth 96h inconclusive
Cc1noc(C)c1-c1ccc2ncnc(NCc3cccn3C)c2c1	none (no result: Pf growth 48h, NS1 inh, Pf growth 96h, SARS PLpro yeast)
O=C(O)/C=C/C(=O)Nc1ccc(Oc2ncnc3cc(Cl)ccc23)nc1	Shiga toxin inh 58.4, Cycloheximide cs 26.5
Cc1cc(N2CCN(C)CC2)ccc1NC(=O)c1ccc(-c2ccc(Cl)cc2)o1	Pf growth 48h inconclusive, Pf growth 96h 4.15µM (no result: Shiga toxin inh, NS1 inh, Cycloheximide cs)
O=C(CSc1nnc(-c2ccccc2O)o1)Oc1ccc(OCc2ccccc2)cc1	Shiga toxin inh 101.4, Cycloheximide cs 31.4, Pf growth 96h inconclusive
CCS(=O)(=O)c1nc(S(=O)(=O)c2ccc(C)cc2)c(N2CCC(O)CC2)s1	Pf growth 96h inconclusive
O=C(OCc1nc2ccccc2s1)C1CCN(S(=O)(=O)c2cccs2)CC1	Shiga toxin inh 97, Cycloheximide cs 35
COc1ccc(-c2nc3cc(NC(=O)Cc4ccc(OC)c(OC)c4)ccc3o2)cc1	Shiga toxin inh 34, Cycloheximide cs 25, Pf growth 96h 4.1µM
Cn1/c(=N/N=C/c2ccccn2)sc2ccccc21	Shiga toxin inh 91.5, Cycloheximide cs 51.1
CCc1ccc(NC(=O)C[n+]2cc(-c3ccc(C)cc3)n3c2CCC3)cc1	Pf growth 48h 2.94µM, Pf growth 96h 1.47µM
Cc1ccc(-n2ncc3c(SCc4cccnc4)ncnc32)c(C)c1	Pf growth 48h inconclusive, Pf growth 96h inconclusive (no result: NS1 inh)
COc1ccc(C(=O)C2=NN(C(C)=O)CC2c2ccco2)cc1 (configuration not stated)	none (no result: NS1 inh)
Cc1ccc(Cl)c(NC(=O)COC(=O)c2nn(C)c(=O)c3ccccc23)c1Cl	none (no result: Shiga toxin inh, NS1 inh, Cycloheximide cs)
